# Bioassay records as filed in PubChem BioAssay.
# This is a sample that favours compounds with a hit; in the whole collection about 1.1% have one here.
# HTR5A ag = HTR5A agonism, opioid heterodimer counter-screen; P47898; HTR5A agonist assay, luminescence, cell-based; activation, % at 9.3 µM; 340,000 tested, 0.61% active; AID 504692; in the data active = activation mostly above about 9.5%, no sharp cut-off; inactive = mostly below about 7.6%
# Target sequence (P47898 whole entry, looked up): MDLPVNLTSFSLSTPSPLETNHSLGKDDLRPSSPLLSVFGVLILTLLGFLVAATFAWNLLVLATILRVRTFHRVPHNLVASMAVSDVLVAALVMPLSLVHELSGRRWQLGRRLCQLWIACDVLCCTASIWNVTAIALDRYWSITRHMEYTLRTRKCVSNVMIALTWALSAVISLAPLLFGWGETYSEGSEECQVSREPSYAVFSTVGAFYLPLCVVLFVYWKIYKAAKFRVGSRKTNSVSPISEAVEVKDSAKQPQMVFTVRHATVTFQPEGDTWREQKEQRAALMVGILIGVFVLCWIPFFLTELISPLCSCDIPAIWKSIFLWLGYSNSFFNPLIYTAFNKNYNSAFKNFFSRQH
# MOR-DOR ag = OPRM1-OPRD1 heterodimerization agonism; P35372+P41143; cells, luminescence; activation, % at 9.3 µM; 340,000 tested, 0.3% active; in the data active = activation above about 18%
# HTR5A inv ctr = inverse agonist of human HTR5A in OPRM1-OPRD1 counter-screen | HTR5A cell line, luminescence, inverse agonism | AID 504634 | inhibition, % at 9.3 µM | 340,000 tested, 0.083% active | P47898; in the data active = inhibition mostly above about 23%, no sharp cut-off; inactive = mostly below about 18%
# MOR-DOR inv ag = inverse agonist of human OPRM1-OPRD1 heterodimerization | AID 504357 | inhibition, % at 9.3 µM | cell-based MOR-DOR heterodimer luminescence, inverse agonism | P35372+P41143 | 340,000 tested, 0.21% active; in the data active = inhibition above about 22%, passing the limit was not always enough
# MOR-DOR inv conf = OPRM1-OPRD1 heterodimer inverse agonism, confirmation; shares compounds with MOR-DOR inv ag; cells expressing OPRM1/OPRD1 heterodimer, luminescence; inhibition, % at 9.3 µM; 580 tested, 20% active; in the data active = inhibition above about 32%
# HTR5A inv count = counter-screen for OPRM1-OPRD1 inverse agonists: human HTR5A inverse agonism | shares compounds with MOR-DOR inv ag | HTR5A-expressing cells, luminescence | inhibition, % at 9.3 µM | 580 tested, under 10 active; call rule not given here
# A number is an active result; n = inactive; x = not tested or not shown.
SMILES,HTR5A ag,MOR-DOR ag,HTR5A inv ctr,MOR-DOR inv ag,MOR-DOR inv conf,HTR5A inv count
Cc1cc(NC(=O)CSCC(=O)OCC(=O)c2cccc(Br)c2)no1,n,n,n,26.8,n,n
CC(=O)N(/N=C1\Sc2ccccc2C1=O)c1cccc(C)c1,n,n,n,53.3,44.4,n
CCSc1nnc2c(n1)OC1(CCCC1)Nc1ccccc1-2,n,n,n,n,x,x
c1cc2c(cc1CNc1ccc(N3CCOCC3)cc1)OCO2,n,n,n,n,x,x
O=C1CCc2cc(Br)ccc2O1,n,n,n,n,x,x
CC1Nc2ncnc(N3CCN(c4ccccc4)CC3)c2N(Cc2ccc(Cl)cc2)C1=O (stereo unspecified),n,n,n,56.7,33.4,62.6
CC(C)CNS(=O)(=O)c1cc(C(=O)N2CCOCC2)c(Cl)cc1Cl,10.0,n,n,n,x,x
O=CN1Cc2[nH]c3ccccc3c2N(c2ccc(Cl)cc2)C1=O,n,n,n,44.3,n,n
CCn1c(C)nc2cc(C(=O)N/N=C(\C)c3ccc(N4CCOCC4)cc3)ccc21,n,n,n,n,x,x
CC1CCCCN1CCNC(=O)C1CCN(S(=O)(=O)N2CCCCC2)CC1 (stereo unspecified),n,n,n,13,n,n
CC(C)(C)NS(=O)(=O)c1ccc(C(=O)Nc2ccc3c(c2)OCO3)cc1,n,n,n,n,x,x
CC(C)c1nnc(NC(=O)CCC(=O)Nc2ccc(Cl)cc2)s1,n,n,n,n,x,x
O=C(Cc1ccccc1)NNc1ccc2ccccc2c1,n,n,n,33,n,n
Cc1cccc(C)c1OCC(=O)NNC(=S)NC(=O)C1CC1,n,n,n,36,n,n
CCCOc1ccc(C(=O)NCC(c2cccs2)N(C)C)cc1OC (stereo unspecified),n,n,n,n,x,x
Cc1ccc(CSc2nnc3c(n2)OC2(Nc4ccccc4-3)C(=O)Nc3ccc(F)cc32)cc1 (stereo unspecified),n,n,n,79,70,n
Cc1cc(C(=O)NNc2ccc(F)cc2)no1,n,n,n,35.5,n,n
CCC1Nc2ncnc(N3CCCCC3)c2N(Cc2ccc(Cl)cc2)C1=O (stereo unspecified),n,n,n,n,x,x
CCC1CN(C(=O)N2CCC(C(=O)Nc3ccccc3F)CC2)c2ccccc2O1 (stereo unspecified),n,n,n,n,x,x
COc1ccccc1-c1cccc([C@@H]2C[C@H]3[C@H](CON3C)CN2C(=O)C(C)(C)C)c1,n,n,n,n,x,x
CCCNC(=O)C(Cc1ccccc1)NC(=O)c1ccccc1 (stereo unspecified),n,n,n,n,x,x
O=[N+]([O-])c1ccc(COc2cccc3cccnc23)cc1,n,n,n,n,x,x
Cn1nc(OCc2ccccc2)ccc1=O,n,n,n,n,x,x
CC(C)(C)c1nnc(NC(=S)Nc2ccccc2)s1,n,n,n,38,n,n
ON1C(c2ccc(Cl)cc2Cl)N(O)[C@H]2CCCC[C@H]21 (stereo partly specified),n,n,n,62.8,n,n
SMILES,HTR5A ag,MOR-DOR ag,HTR5A inv ctr,MOR-DOR inv ag,MOR-DOR inv conf,HTR5A inv count
CNC(=O)C(=O)NCC1OCCCN1S(=O)(=O)c1cccs1 (stereo unspecified),n,n,n,n,x,x
COC(=O)CN1C(=O)C(O)(CC(=O)c2cccc(Br)c2)c2ccccc21 (stereo unspecified),n,n,n,43,n,n
O=C1C(=O)N(CCS(=O)(=O)c2ccccc2)c2ccccc21,n,n,n,58,n,n
OC1(c2ccc(F)cc2)CN(c2ccccc2)C2=[N+]1CCS2 (stereo unspecified),n,n,n,n,x,x
O=C1Nc2ccc(F)cc2C12Nc1ccccc1-c1nnc(SCc3ccccc3)nc1O2 (stereo unspecified),n,n,n,79,70,n
COc1ccc(NS(=O)(=O)c2cccc(C(=O)O)c2)cc1S(=O)(=O)N1CCOCC1,n,n,n,n,x,x
Cc1ccc(SCc2[nH]nc3c2C2(C(=O)Nc4ccc(F)cc42)C(C#N)=C(N)O3)cc1 (stereo unspecified),n,n,n,n,x,x
O=C(NCCCc1ccccc1)C(=O)NCC1OCCN1S(=O)(=O)c1cc(F)ccc1F (stereo unspecified),n,n,n,n,x,x
CCOC(=O)C1(CC2CC2)CCN(Cc2cc(Cl)c(O)c(OC)c2)CC1,n,n,n,n,x,x
